# Assay results from the supplement of paper PMC4022240.
# ± gives the standard deviation.
# What was measured:
# Assay in all cases: peptide microarray binding signal (635 nm), min-max normalized on array (fraction of array maximum); higher = stronger binding
# [1] = target: T1, HaloTag-ATRX ADD domain (163-292)
# T1 chain: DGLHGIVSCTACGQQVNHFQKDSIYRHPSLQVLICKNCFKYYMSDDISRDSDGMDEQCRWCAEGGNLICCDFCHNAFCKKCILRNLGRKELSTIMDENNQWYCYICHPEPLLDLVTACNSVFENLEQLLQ
# Experimental: (§1)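 Histone 13-mer peptides were synthesized as cellulose conjugates with a C-terminal 20-atom PEG linker and printed in triplicate on nitrocellulose. The sequence given is the unmodified backbone; PTMs (Kme1/2/3, Kac, Sph/Tph, Rme/Rme2a/Rme2s, Rcit) are listed in the label and the 'peptide modifications' condition. Slides were probed at 4 °C for 1 h with biotin-labelled (HQ)5-HaloTag reader fusions (ATRX-ADD, ING2-PHD) then streptavidin-Alexa647, or with rabbit histone antibodies then anti-rabbit Alexa647. The mean 635 nm signal of the triplicate spots was scaled 0-1 between the lowest and highest values on each array.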
# [2] = target: HaloTag-ING2 PHD (mouse Ing2 200-280)
# Experimental: as §1
# [3] = target: anti-H3K4me3 antibody ab8580
# Experimental: as §1
# [4] = target: anti-H3K9me3 antibody ab8898
# Experimental: as §1
# [5] = peptide region: H2A 11-23, binder concentration: 1:2,000 dilution
# [6] = peptide region: H2A 11-23, binder concentration: 1:10,000 dilution
# [7] = peptide region: H2A 11-23, peptide modifications: H2AK13ac H2AK15ac H2AT16ph, binder concentration: 1:2,000 dilution
# [8] = peptide region: H2A 11-23, peptide modifications: H2AK13ac H2AK15ac H2AT16ph, binder concentration: 1:10,000 dilution
# [9] = peptide region: H2A 11-23, peptide modifications: H2AK13ac H2AK15ac, binder concentration: 1:2,000 dilution
# [10] = peptide region: H2A 11-23, peptide modifications: H2AK13ac H2AK15ac, binder concentration: 1:10,000 dilution
# [11] = peptide region: H2A 11-23, peptide modifications: H2AK13ac, binder concentration: 1:2,000 dilution
# [12] = peptide region: H2A 11-23, peptide modifications: H2AK13ac, binder concentration: 1:10,000 dilution
# [13] = peptide region: H2A 11-23, peptide modifications: H2AK15ac H2AT16ph, binder concentration: 1:2,000 dilution
# [14] = peptide region: H2A 11-23, peptide modifications: H2AK15ac H2AT16ph, binder concentration: 1:10,000 dilution
# [15] = peptide region: H2A 11-23, peptide modifications: H2AK15ac, binder concentration: 1:2,000 dilution
# [16] = peptide region: H2A 11-23, peptide modifications: H2AK15ac, binder concentration: 1:10,000 dilution
# [17] = peptide region: H2A 11-23, peptide modifications: H2AT16ph, binder concentration: 1:2,000 dilution
# [18] = peptide region: H2A 11-23, peptide modifications: H2AT16ph, binder concentration: 1:10,000 dilution
# [19] = peptide region: H2B 1-13, binder concentration: 1:2,000 dilution
# [20] = peptide region: H2B 1-13, binder concentration: 1:10,000 dilution
# [21] = peptide region: H2B 1-13, peptide modifications: H2BK5ac H2BK11ac, binder concentration: 1:2,000 dilution
# [22] = peptide region: H2B 1-13, peptide modifications: H2BK5ac H2BK11ac, binder concentration: 1:10,000 dilution
# [23] = peptide region: H2B 1-13, peptide modifications: H2BK5ac H2BS6ph H2BK11ac, binder concentration: 1:2,000 dilution
# [24] = peptide region: H2B 1-13, peptide modifications: H2BK5ac H2BS6ph H2BK11ac, binder concentration: 1:10,000 dilution
binder,measurement,setting,value
RAKAKTRSSRAGL [H2A 11-23 R A K A K T R S S R A G L],peptide microarray binding signal,"[1]; peptide region: H2A 11-23, binder concentration: 50 nM",0.00404 ± 4.2e-05
same,peptide microarray binding signal,"[1]; peptide region: H2A 11-23, binder concentration: 500 nM",0.00457 ± 5.4e-05
same,peptide microarray binding signal,"[2]; peptide region: H2A 11-23, binder concentration: 10 nM",0.003462 ± 3.2e-05
same,peptide microarray binding signal,"[2]; peptide region: H2A 11-23, binder concentration: 100 nM",0.00581 ± 0.00028
same,peptide microarray binding signal,[3]; [5],0.00125 ± 0.0004
same,peptide microarray binding signal,[3]; [6],0.000571
same,peptide microarray binding signal,[4]; [5],0.000257 ± 2.7e-06
same,peptide microarray binding signal,[4]; [6],0.000692 ± 7.3e-06
RAKAKTRSSRAGL [H2A 11-23 R A Kac A Kac Tph R S S R A G L],peptide microarray binding signal,"[1]; peptide region: H2A 11-23, peptide modifications: H2AK13ac H2AK15ac H2AT16ph, binder concentration: 50 nM",0.0063 ± 0.00011
same,peptide microarray binding signal,"[1]; peptide region: H2A 11-23, peptide modifications: H2AK13ac H2AK15ac H2AT16ph, binder concentration: 500 nM",0.0115 ± 0.00047
same,peptide microarray binding signal,"[2]; peptide region: H2A 11-23, peptide modifications: H2AK13ac H2AK15ac H2AT16ph, binder concentration: 10 nM",0.01009 ± 7e-05
same,peptide microarray binding signal,"[2]; peptide region: H2A 11-23, peptide modifications: H2AK13ac H2AK15ac H2AT16ph, binder concentration: 100 nM",0.0109 ± 0.00022
same,peptide microarray binding signal,[3]; [7],0.001265 ± 1e-05
same,peptide microarray binding signal,[3]; [8],0.00297 ± 7.6e-05
same,peptide microarray binding signal,[4]; [7],0.00107 ± 7.3e-05
same,peptide microarray binding signal,[4]; [8],0.00179 ± 3.4e-05
RAKAKTRSSRAGL [H2A 11-23 R A Kac A Kac T R S S R A G L],peptide microarray binding signal,"[1]; peptide region: H2A 11-23, peptide modifications: H2AK13ac H2AK15ac, binder concentration: 50 nM",0.00307 ± 8.1e-05
same,peptide microarray binding signal,"[1]; peptide region: H2A 11-23, peptide modifications: H2AK13ac H2AK15ac, binder concentration: 500 nM",0.00481 ± 0.00022
same,peptide microarray binding signal,"[2]; peptide region: H2A 11-23, peptide modifications: H2AK13ac H2AK15ac, binder concentration: 10 nM",0.0034 ± 8e-05
same,peptide microarray binding signal,"[2]; peptide region: H2A 11-23, peptide modifications: H2AK13ac H2AK15ac, binder concentration: 100 nM",0.00227 ± 5.8e-05
same,peptide microarray binding signal,[3]; [9],0.000359 ± 1.5e-05
same,peptide microarray binding signal,[3]; [10],0.000628 ± 6.7e-06
same,peptide microarray binding signal,[4]; [9],0.000529 ± 5.7e-05
same,peptide microarray binding signal,[4]; [10],0.000577 ± 1.6e-05
RAKAKTRSSRAGL [H2A 11-23 R A Kac A K T R S S R A G L],peptide microarray binding signal,"[1]; peptide region: H2A 11-23, peptide modifications: H2AK13ac, binder concentration: 50 nM",0.00351 ± 0.00033
same,peptide microarray binding signal,"[1]; peptide region: H2A 11-23, peptide modifications: H2AK13ac, binder concentration: 500 nM",0.00457
same,peptide microarray binding signal,"[2]; peptide region: H2A 11-23, peptide modifications: H2AK13ac, binder concentration: 10 nM",0.003641 ± 3.4e-05
same,peptide microarray binding signal,"[2]; peptide region: H2A 11-23, peptide modifications: H2AK13ac, binder concentration: 100 nM",0.0034 ± 0.00042
same,peptide microarray binding signal,[3]; [11],0.00051 ± 3.1e-05
same,peptide microarray binding signal,[3]; [12],0.00103 ± 2.8e-05
same,peptide microarray binding signal,[4]; [11],0.000378 ± 1.6e-05
same,peptide microarray binding signal,[4]; [12],0.00075 ± 2.9e-05
RAKAKTRSSRAGL [H2A 11-23 R A K A Kac Tph R S S R A G L],peptide microarray binding signal,"[1]; peptide region: H2A 11-23, peptide modifications: H2AK15ac H2AT16ph, binder concentration: 50 nM",0.006489 ± 4.3e-05
same,peptide microarray binding signal,"[1]; peptide region: H2A 11-23, peptide modifications: H2AK15ac H2AT16ph, binder concentration: 500 nM",0.0117 ± 0.00031
same,peptide microarray binding signal,"[2]; peptide region: H2A 11-23, peptide modifications: H2AK15ac H2AT16ph, binder concentration: 10 nM",0.00722 ± 0.0003
same,peptide microarray binding signal,"[2]; peptide region: H2A 11-23, peptide modifications: H2AK15ac H2AT16ph, binder concentration: 100 nM",0.0188 ± 0.00091
same,peptide microarray binding signal,[3]; [13],0.000925 ± 7.2e-05
same,peptide microarray binding signal,[3]; [14],0.00103 ± 2.8e-05
same,peptide microarray binding signal,[4]; [13],0.000513 ± 2.1e-05
same,peptide microarray binding signal,[4]; [14],0.000923 ± 2.5e-05
RAKAKTRSSRAGL [H2A 11-23 R A K A Kac T R S S R A G L],peptide microarray binding signal,"[1]; peptide region: H2A 11-23, peptide modifications: H2AK15ac, binder concentration: 50 nM",0.00502 ± 0.00053
same,peptide microarray binding signal,"[1]; peptide region: H2A 11-23, peptide modifications: H2AK15ac, binder concentration: 500 nM",0.00495 ± 0.00038
same,peptide microarray binding signal,"[2]; peptide region: H2A 11-23, peptide modifications: H2AK15ac, binder concentration: 10 nM",0.00388 ± 5.4e-05
same,peptide microarray binding signal,"[2]; peptide region: H2A 11-23, peptide modifications: H2AK15ac, binder concentration: 100 nM",0.0051 ± 0.00094
same,peptide microarray binding signal,[3]; [15],0.000321 ± 6.7e-06
same,peptide microarray binding signal,[3]; [16],0.00126 ± 4.3e-05
same,peptide microarray binding signal,[4]; [15],0.0004228 ± 4.1e-06
same,peptide microarray binding signal,[4]; [16],0.00121 ± 4.9e-05
RAKAKTRSSRAGL [H2A 11-23 R A K A K Tph R S S R A G L],peptide microarray binding signal,"[1]; peptide region: H2A 11-23, peptide modifications: H2AT16ph, binder concentration: 50 nM",0.0047 ± 9.3e-05
same,peptide microarray binding signal,"[1]; peptide region: H2A 11-23, peptide modifications: H2AT16ph, binder concentration: 500 nM",0.00824 ± 0.00034
same,peptide microarray binding signal,"[2]; peptide region: H2A 11-23, peptide modifications: H2AT16ph, binder concentration: 10 nM",0.00364
same,peptide microarray binding signal,"[2]; peptide region: H2A 11-23, peptide modifications: H2AT16ph, binder concentration: 100 nM",0.00794 ± 0.00055
same,peptide microarray binding signal,[3]; [17],0.000472 ± 1.2e-05
same,peptide microarray binding signal,[3]; [18],0.000913
same,peptide microarray binding signal,[4]; [17],0.000347 ± 7e-06
same,peptide microarray binding signal,[4]; [18],0.000807 ± 1.5e-05
PEPAKSAPAPKKG [H2B 1-13 P E P A K S A P A P K K G],peptide microarray binding signal,"[1]; peptide region: H2B 1-13, binder concentration: 50 nM",0.00715 ± 0.00022
same,peptide microarray binding signal,"[1]; peptide region: H2B 1-13, binder concentration: 500 nM",0.00119 ± 0.0002
same,peptide microarray binding signal,"[2]; peptide region: H2B 1-13, binder concentration: 10 nM",0.00197 ± 0.00013
same,peptide microarray binding signal,"[2]; peptide region: H2B 1-13, binder concentration: 100 nM",0.00149 ± 7.7e-05
same,peptide microarray binding signal,[3]; [19],9.44e-05 ± 1e-06
same,peptide microarray binding signal,[3]; [20],0.000342 ± 7.5e-06
same,peptide microarray binding signal,[4]; [19],0.000257 ± 2.6e-05
same,peptide microarray binding signal,[4]; [20],0.000807 ± 2.9e-05
PEPAKSAPAPKKG [H2B 1-13 P E P A Kac S A P A P Kac K G],peptide microarray binding signal,"[1]; peptide region: H2B 1-13, peptide modifications: H2BK5ac H2BK11ac, binder concentration: 50 nM",0.00439 ± 0.00015
same,peptide microarray binding signal,"[1]; peptide region: H2B 1-13, peptide modifications: H2BK5ac H2BK11ac, binder concentration: 500 nM",0.00957 ± 0.00041
same,peptide microarray binding signal,"[2]; peptide region: H2B 1-13, peptide modifications: H2BK5ac H2BK11ac, binder concentration: 10 nM",0.00853 ± 0.00038
same,peptide microarray binding signal,"[2]; peptide region: H2B 1-13, peptide modifications: H2BK5ac H2BK11ac, binder concentration: 100 nM",0.0114 ± 0.0021
same,peptide microarray binding signal,[3]; [21],0.00251 ± 0.0019
same,peptide microarray binding signal,[3]; [22],0.00108 ± 3.8e-05
same,peptide microarray binding signal,[4]; [21],0.00198 ± 0.00033
same,peptide microarray binding signal,[4]; [22],0.00225 ± 0.0002
PEPAKSAPAPKKG [H2B 1-13 P E P A Kac Sph A P A P Kac K G],peptide microarray binding signal,"[1]; peptide region: H2B 1-13, peptide modifications: H2BK5ac H2BS6ph H2BK11ac, binder concentration: 50 nM",0.0021 ± 2.5e-05
same,peptide microarray binding signal,"[1]; peptide region: H2B 1-13, peptide modifications: H2BK5ac H2BS6ph H2BK11ac, binder concentration: 500 nM",0.00276 ± 5.8e-05
same,peptide microarray binding signal,"[2]; peptide region: H2B 1-13, peptide modifications: H2BK5ac H2BS6ph H2BK11ac, binder concentration: 10 nM",0.00603 ± 0.00058
same,peptide microarray binding signal,"[2]; peptide region: H2B 1-13, peptide modifications: H2BK5ac H2BS6ph H2BK11ac, binder concentration: 100 nM",0.00206 ± 5.4e-05
same,peptide microarray binding signal,[3]; [23],0.00364 ± 0.00027
same,peptide microarray binding signal,[3]; [24],0.00131 ± 3.4e-05
same,peptide microarray binding signal,[4]; [23],0.00131 ± 4.4e-05
same,peptide microarray binding signal,[4]; [24],0.00185 ± 8e-05
